# ± gives the standard deviation.
# T1: HaloTag-ATRX ADD domain (163-292)
# T1 chain: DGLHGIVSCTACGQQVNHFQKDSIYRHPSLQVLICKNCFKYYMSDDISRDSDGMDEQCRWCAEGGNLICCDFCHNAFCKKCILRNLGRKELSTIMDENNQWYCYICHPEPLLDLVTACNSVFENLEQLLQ
# How the values were obtained:
# Test in all cases: peptide microarray binding signal (635 nm), min-max normalized on array (fraction of array maximum); higher = stronger binding
# Settings in all cases: peptide region: H3 5-17
# [1] = molecular target: T1, HaloTag-ATRX ADD domain (163-292)
# Summary of the method: (§1)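 Within each library, mean intensities of triplicate spots were min-max scaled to give the binding signal. The spots were histone 13-mer peptide–cellulose conjugates on nitrocellulose with a Cy3 tracer, blocked overnight at 4°C. They were then probed for 1 h at 4°C using biotin-labelled HaloTag reader fusions (10 nM to 1 μM) with streptavidin-Alexa Fluor 647 or rabbit histone antibodies (1:10,000 to 1:2,000) with anti-rabbit Alexa 647, and scanned at 635 nm for signal and 532 nm for misprints on an Axon GenePix 4000B.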
# [2] = molecular target: HaloTag-ING2 PHD (mouse Ing2 200-280)
# Summary of the method: as §1
# [3] = molecular target: anti-H3K4me3 antibody ab8580
# Summary of the method: as §1
# [4] = molecular target: anti-H3K9me3 antibody ab8898
# Summary of the method: as §1
# [5] = peptide modifications: H3K9me2 H3S10ph, binder concentration: 1:2,000 dilution
# [6] = peptide modifications: H3K9me2 H3S10ph, binder concentration: 1:10,000 dilution
# [7] = peptide modifications: H3K9me2, binder concentration: 1:2,000 dilution
# [8] = peptide modifications: H3K9me2, binder concentration: 1:10,000 dilution
# [9] = peptide modifications: H3K9me1 H3K14ac, binder concentration: 1:2,000 dilution
# [10] = peptide modifications: H3K9me1 H3K14ac, binder concentration: 1:10,000 dilution
# [11] = peptide modifications: H3K9me2 H3K14me2, binder concentration: 1:2,000 dilution
# [12] = peptide modifications: H3K9me2 H3K14me2, binder concentration: 1:10,000 dilution
# [13] = peptide modifications: H3K9me2 H3K14me1, binder concentration: 1:2,000 dilution
# [14] = peptide modifications: H3K9me2 H3K14me1, binder concentration: 1:10,000 dilution
# [15] = peptide modifications: H3K9me1 H3T11ph, binder concentration: 1:2,000 dilution
# [16] = peptide modifications: H3K9me1 H3T11ph, binder concentration: 1:10,000 dilution
# [17] = peptide modifications: H3K9ac H3T11ph, binder concentration: 1:2,000 dilution
# [18] = peptide modifications: H3K9ac H3T11ph, binder concentration: 1:10,000 dilution
# [19] = peptide modifications: H3K9me3, binder concentration: 1:2,000 dilution
# [20] = peptide modifications: H3K9me3, binder concentration: 1:10,000 dilution
# [21] = peptide modifications: H3K9me1 H3K14me1, binder concentration: 1:2,000 dilution
# [22] = peptide modifications: H3K9me1 H3K14me1, binder concentration: 1:10,000 dilution
# [23] = peptide modifications: H3K9ac H3S10ph, binder concentration: 1:2,000 dilution
# [24] = peptide modifications: H3K9ac H3S10ph, binder concentration: 1:10,000 dilution
binder,measurement,setting,value
QTARKSTGGKAPR [H3 5-17 Q T A R Kme2 Sph T G G K A P R],peptide microarray binding signal,"[1]; peptide modifications: H3K9me2 H3S10ph, binder concentration: 50 nM",0.00806 ± 0.00056
same,peptide microarray binding signal,"[1]; peptide modifications: H3K9me2 H3S10ph, binder concentration: 500 nM",0.0147 ± 0.00082
same,peptide microarray binding signal,"[2]; peptide modifications: H3K9me2 H3S10ph, binder concentration: 10 nM",0.03 ± 0.0049
same,peptide microarray binding signal,"[2]; peptide modifications: H3K9me2 H3S10ph, binder concentration: 100 nM",0.0527 ± 0.017
same,peptide microarray binding signal,[3]; [5],0.0068 ± 0.00063
same,peptide microarray binding signal,[3]; [6],0.00639 ± 0.00076
same,peptide microarray binding signal,[4]; [5],0.193 ± 0.067
same,peptide microarray binding signal,[4]; [6],0.0868 ± 0.021
QTARKSTGGKAPR [H3 5-17 Q T A R Kme2 S T G G K A P R],peptide microarray binding signal,"[1]; peptide modifications: H3K9me2, binder concentration: 50 nM",0.0133 ± 0.0071
same,peptide microarray binding signal,"[1]; peptide modifications: H3K9me2, binder concentration: 500 nM",0.0011 ± 2.1e-05
same,peptide microarray binding signal,"[2]; peptide modifications: H3K9me2, binder concentration: 10 nM",0.00334 ± 9.6e-05
same,peptide microarray binding signal,"[2]; peptide modifications: H3K9me2, binder concentration: 100 nM",0.00248 ± 8.6e-05
same,peptide microarray binding signal,[3]; [7],0.00583 ± 0.0036
same,peptide microarray binding signal,[3]; [8],0.0112 ± 0.0032
same,peptide microarray binding signal,[4]; [7],0.00489 ± 0.0019
same,peptide microarray binding signal,[4]; [8],0.003 ± 0.00036
QTARKSTGGKAPR [H3 5-17 Q T A R Kme S T G G Kac A P R],peptide microarray binding signal,"[1]; peptide modifications: H3K9me1 H3K14ac, binder concentration: 50 nM",0.00661 ± 0.00012
same,peptide microarray binding signal,"[1]; peptide modifications: H3K9me1 H3K14ac, binder concentration: 500 nM",0.0218 ± 0.0024
same,peptide microarray binding signal,"[2]; peptide modifications: H3K9me1 H3K14ac, binder concentration: 10 nM",0.0233 ± 0.0035
same,peptide microarray binding signal,"[2]; peptide modifications: H3K9me1 H3K14ac, binder concentration: 100 nM",0.0424 ± 0.0029
same,peptide microarray binding signal,[3]; [9],0.00255 ± 0.00039
same,peptide microarray binding signal,[3]; [10],0.00228 ± 0.00016
same,peptide microarray binding signal,[4]; [9],0.0548 ± 0.0034
same,peptide microarray binding signal,[4]; [10],0.016 ± 0.00023
QTARKSTGGKAPR [H3 5-17 Q T A R Kme2 S T G G Kme2 A P R],peptide microarray binding signal,"[1]; peptide modifications: H3K9me2 H3K14me2, binder concentration: 50 nM",0.00555 ± 0.0003
same,peptide microarray binding signal,"[1]; peptide modifications: H3K9me2 H3K14me2, binder concentration: 500 nM",0.011 ± 0.00059
same,peptide microarray binding signal,"[2]; peptide modifications: H3K9me2 H3K14me2, binder concentration: 10 nM",0.00937 ± 0.00041
same,peptide microarray binding signal,"[2]; peptide modifications: H3K9me2 H3K14me2, binder concentration: 100 nM",0.00999 ± 0.0011
same,peptide microarray binding signal,[3]; [11],0.00672 ± 0.00077
same,peptide microarray binding signal,[3]; [12],0.00496 ± 0.00056
same,peptide microarray binding signal,[4]; [11],0.175 ± 0.021
same,peptide microarray binding signal,[4]; [12],0.0735 ± 0.0023
QTARKSTGGKAPR [H3 5-17 Q T A R Kme2 S T G G Kme A P R],peptide microarray binding signal,"[1]; peptide modifications: H3K9me2 H3K14me1, binder concentration: 50 nM",0.00589 ± 7.1e-05
same,peptide microarray binding signal,"[1]; peptide modifications: H3K9me2 H3K14me1, binder concentration: 500 nM",0.015 ± 0.0013
same,peptide microarray binding signal,"[2]; peptide modifications: H3K9me2 H3K14me1, binder concentration: 10 nM",0.00812 ± 0.00048
same,peptide microarray binding signal,"[2]; peptide modifications: H3K9me2 H3K14me1, binder concentration: 100 nM",0.0359 ± 0.0037
same,peptide microarray binding signal,[3]; [13],0.00455 ± 0.00086
same,peptide microarray binding signal,[3]; [14],0.00365 ± 0.00015
same,peptide microarray binding signal,[4]; [13],0.217 ± 0.078
same,peptide microarray binding signal,[4]; [14],0.0891 ± 0.021
QTARKSTGGKAPR [H3 5-17 Q T A R Kme S Tph G G K A P R],peptide microarray binding signal,"[1]; peptide modifications: H3K9me1 H3T11ph, binder concentration: 50 nM",0.00179 ± 4.4e-05
same,peptide microarray binding signal,"[1]; peptide modifications: H3K9me1 H3T11ph, binder concentration: 500 nM",0.003 ± 0.00011
same,peptide microarray binding signal,"[2]; peptide modifications: H3K9me1 H3T11ph, binder concentration: 10 nM",0.002208 ± 2.2e-05
same,peptide microarray binding signal,"[2]; peptide modifications: H3K9me1 H3T11ph, binder concentration: 100 nM",0.00524 ± 0.00071
same,peptide microarray binding signal,[3]; [15],0.000396 ± 4.2e-05
same,peptide microarray binding signal,[3]; [16],0.000285 ± 3.1e-06
same,peptide microarray binding signal,[4]; [15],0.00856 ± 0.0022
same,peptide microarray binding signal,[4]; [16],0.00208 ± 5.1e-05
QTARKSTGGKAPR [H3 5-17 Q T A R Kac S Tph G G K A P R],peptide microarray binding signal,"[1]; peptide modifications: H3K9ac H3T11ph, binder concentration: 50 nM",0.00266 ± 6.1e-05
same,peptide microarray binding signal,"[1]; peptide modifications: H3K9ac H3T11ph, binder concentration: 500 nM",0.0107 ± 0.00079
same,peptide microarray binding signal,"[2]; peptide modifications: H3K9ac H3T11ph, binder concentration: 10 nM",0.00531 ± 0.00025
same,peptide microarray binding signal,"[2]; peptide modifications: H3K9ac H3T11ph, binder concentration: 100 nM",0.0213 ± 0.0014
same,peptide microarray binding signal,[3]; [17],0.000755 ± 2.5e-05
same,peptide microarray binding signal,[3]; [18],0.000171 ± 1.9e-06
same,peptide microarray binding signal,[4]; [17],0.00547 ± 0.00037
same,peptide microarray binding signal,[4]; [18],0.00271 ± 0.00015
QTARKSTGGKAPR [H3 5-17 Q T A R Kme3 S T G G K A P R],peptide microarray binding signal,"[1]; peptide modifications: H3K9me3, binder concentration: 50 nM",0.00411 ± 0.00036
same,peptide microarray binding signal,"[1]; peptide modifications: H3K9me3, binder concentration: 500 nM",0.00362 ± 0.00095
same,peptide microarray binding signal,"[2]; peptide modifications: H3K9me3, binder concentration: 10 nM",0.00448 ± 6.1e-05
same,peptide microarray binding signal,"[2]; peptide modifications: H3K9me3, binder concentration: 100 nM",0.002126 ± 2.1e-05
same,peptide microarray binding signal,[3]; [19],0.00266 ± 0.00033
same,peptide microarray binding signal,[3]; [20],0.00519 ± 0.00032
same,peptide microarray binding signal,[4]; [19],0.00814 ± 0.0004
same,peptide microarray binding signal,[4]; [20],0.0129 ± 0.0011
QTARKSTGGKAPR [H3 5-17 Q T A R Kme S T G G Kme A P R],peptide microarray binding signal,"[1]; peptide modifications: H3K9me1 H3K14me1, binder concentration: 50 nM",0.00339 ± 6.1e-05
same,peptide microarray binding signal,"[1]; peptide modifications: H3K9me1 H3K14me1, binder concentration: 500 nM",0.00657 ± 6.6e-05
same,peptide microarray binding signal,"[2]; peptide modifications: H3K9me1 H3K14me1, binder concentration: 10 nM",0.00388 ± 5.4e-05
same,peptide microarray binding signal,"[2]; peptide modifications: H3K9me1 H3K14me1, binder concentration: 100 nM",0.0145 ± 0.0038
same,peptide microarray binding signal,[3]; [21],0.00068 ± 1.9e-05
same,peptide microarray binding signal,[3]; [22],0.000571 ± 1.1e-05
same,peptide microarray binding signal,[4]; [21],0.0061 ± 0.0011
same,peptide microarray binding signal,[4]; [22],0.00283 ± 0.00027
QTARKSTGGKAPR [H3 5-17 Q T A R Kac Sph T G G K A P R],peptide microarray binding signal,"[1]; peptide modifications: H3K9ac H3S10ph, binder concentration: 50 nM",0.00592 ± 8.9e-05
same,peptide microarray binding signal,"[1]; peptide modifications: H3K9ac H3S10ph, binder concentration: 500 nM",0.0176 ± 0.0016
same,peptide microarray binding signal,"[2]; peptide modifications: H3K9ac H3S10ph, binder concentration: 10 nM",0.00507 ± 0.00017
same,peptide microarray binding signal,"[2]; peptide modifications: H3K9ac H3S10ph, binder concentration: 100 nM",0.0274 ± 0.0063
same,peptide microarray binding signal,[3]; [23],0.0005474 ± 5.3e-06
same,peptide microarray binding signal,[3]; [24],0.000514 ± 1.5e-05
same,peptide microarray binding signal,[4]; [23],0.00667 ± 0.00058
same,peptide microarray binding signal,[4]; [24],0.00265 ± 0.00012
